Source: PubChem BioAssay (NCI)
About 79,000 compounds went through this panel and 15% of them were active in at least one assay; those are over-represented in the sample as a whole. A number with no mark means an inactive call. Active and inactive are the calls of the source. Rule as the data show it: active = growth inhibition above about 70%; inactive = the rest.

Key:
[1] = NCI Yeast Anticancer Drug Screen. Data for the rad50 strain (AID 155);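 also: 0% = growth of vehicle-only cultures of the same strain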; conditions: S. cerevisiae rad50 strain growth inhibition, hits give high values
Method in brief: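 Growth of the mutant yeast was measured after compound exposure and referenced to vehicle-treated cultures.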

[2] = NCI Yeast Anticancer Drug Screen. Data for the mec2-1 strain (AID 157); conditions: S. cerevisiae mec2-1 strain, hits give high values
Method in brief: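 Using mec2-1 yeast: add compound, measure growth, express inhibition versus vehicle-treated cultures.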

[3] = NCI Yeast Anticancer Drug Screen. Data for the sgs1 mgt1 strain (AID 161);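 also: 0% = growth of cultures given vehicle only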; conditions: S. cerevisiae sgs1 mgt1 strain, hits give high values
Method in brief: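 This yeast growth screen uses a strain with defined DNA-repair lesions; compound-treated growth is compared with vehicle-treated growth.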

[4] = NCI Yeast Anticancer Drug Screen. Data for the cln2 rad14 strain (AID 165);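 also: 0% = growth equal to vehicle treated cultures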; conditions: S. cerevisiae cln2 rad14 strain, hits give high values
Method in brief: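 Yeast strain cln2 rad14, bearing defects in cell cycle control and DNA repair, serves as the test system; values reflect growth inhibition compared with vehicle.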

[5] = NCI Yeast Anticancer Drug Screen. Data for the bub3 strain (AID 167); conditions: S. cerevisiae bub3 mutant strain, hits give high values
Method in brief: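 Whole-cell yeast assay. The mutant strain was incubated with compounds, and growth inhibition was determined by comparison with vehicle-treated cells.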

[6] = NCI Yeast Anticancer Drug Screen. Data for the mlh1 rad18 strain (AID 175); conditions: S. cerevisiae mlh1 rad18 strain growth inhibition, hits give high values
Method in brief: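 Steps: expose repair-defective yeast to compound; measure growth; express inhibition against vehicle-treated controls.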

[7] = at 5.0 µM (retest, dose inferred, filed as 0.5)
[8] = at 50.0 µM (retest, dose inferred, filed as 5.0)

SMILES	growth inhibition [1, 7]	growth inhibition [1, 8]	growth inhibition ([1]; at 50.0 µM)	growth inhibition [2, 7]	growth inhibition [2, 8]	growth inhibition ([2]; at 50.0 µM)	growth inhibition [3, 7]	growth inhibition [3, 8]	growth inhibition ([3]; at 50.0 µM)	growth inhibition [4, 7]	growth inhibition [4, 8]	growth inhibition ([4]; at 50.0 µM)	growth inhibition [5, 7]	growth inhibition [5, 8]	growth inhibition ([5]; at 50.0 µM)	growth inhibition [6, 7]	growth inhibition [6, 8]	growth inhibition ([6]; at 50.0 µM)
C/C(N=NC(=S)N1CCCCCC1)=C1\C=CC=CN1O	17%	38%	72.9% (active)	12%	31%	74.2% (active)	14%	27%	68.4%	19%	31%	30.6%	21%	33%	69%	24%	44%	
C/C(=N\NC(=S)N1CCN(c2ccccn2)CC1)c1nccs1	23%	98% (active)	86.5% (active)	43%	99% (active)	91.6% (active)	43%	99% (active)	90.8% (active)	52%	98% (active)	89.5% (active)	73% (active)	99% (active)	87.3% (active)	38%	99% (active)	
CS(=O)(=O)OCCN(CCOS(C)(=O)=O)c1ccc(C=Nc2ccc(-c3csc(Cc4ccccc4)n3)cc2)c(Cl)c1	16%	95% (active)	71.2% (active)	7%	93% (active)	76.6% (active)	-22%	83% (active)	71% (active)	7%	85% (active)	77% (active)	-35%	78% (active)	76% (active)	15%	94% (active)	
Clc1nc(Cl)c(Cl)c(Cl)n1	29%	98% (active)	64%	23%	100% (active)	72.5% (active)	5%	98% (active)	8.65%	11%	92% (active)	13.1%	23%	99% (active)	33%	39%	98% (active)	
CC[C@@]1(OC(=O)C(N)CCCCN)C(=O)OCc2c1cc1n(c2=O)Cc2cc3ccccc3nc2-1 (some centres not stated)	92% (active)	95% (active)	80.3% (active)	44%	96% (active)	83.9% (active)	18%	-11%	77.1% (active)	13%	-36%	45.5%	22%	30%	64.1%	48%	91% (active)	
O=C(NN1CCOC1=O)OCCCl	-2%	2%	24.7%	-1%	-6%	18.7%	-8%	-7%	34.6%	9%	0%	24.6%	6%	2%	-16.1%	-1%	1%	73.5% (active)
Cc1ccc(NCCN(C)C)c2c(=O)c3cc(O)ccc3sc12	27%	99% (active)	88.7% (active)	5%	99% (active)	91.3% (active)	10%	99% (active)	91.2% (active)	15%	98% (active)	90% (active)	4%	98% (active)	88.4% (active)	18%	99% (active)	
COC(=O)C(=O)C(C(=O)C(c1ccccc1)c1ccccc1)c1nc2n(c1O)/C(=N/C(=O)Nc1ccc(Cl)cc1)N=N2 (configuration not stated)	0%	41%	76.6% (active)	6%	58%	87.2% (active)	6%	80% (active)	85.7% (active)	-11%	30%	56.3%	-1%	35%	41.2%	-3%	41%	78.5% (active)
Cc1n(CC(C)C)c2c([n+]1C)C(=O)c1ccccc1C2=O	34%	98% (active)	85% (active)	44%	99% (active)	90.4% (active)	44%	99% (active)	91% (active)	21%	95% (active)	89% (active)	60%	99% (active)	89.5% (active)	68%	98% (active)	
COc1cc2c(c(OC)c1OC)-c1ccc(SC)c(=O)cc1C(NC(=O)c1ccccc1)CC2 (configuration not stated)	-9%	65%	79.8% (active)	-20%	61%	86.9% (active)	5%	81% (active)	83.5% (active)	11%	48%	52.9%	-29%	63%	78.5% (active)	-6%	70% (active)	
